# Test results taken from the OligoGym collection.
# Columns and labels:
# Test in all cases: pooled miR-30 sensor sort-seq; sequence = guide strand
# Conditions in all cases: shRNA
# ASCL1 = target: ASCL1
# ASNSD1 = target: ASNSD1
# ASF1A = target: ASF1A
# ASPRV1 = target: ASPRV1
# ATP10B = target: ATP10B
# ATP6V0A4 = target: ATP6V0A4
# AVPR1B = target: AVPR1B
# ATP8B3 = target: ATP8B3
# ATP8A2 = target: ATP8A2
# BBS5 = target: BBS5
# BCAR3 = target: BCAR3
# BCL11A = target: BCL11A
# BCL7A = target: BCL7A
# BBC3 = target: BBC3
# BRD2 = target: BRD2
# BRAP = target: BRAP
# BOLA1 = target: BOLA1
# BOP1 = target: BOP1
# Note: reference of the scale not given here.
sequence,measurement,setting,value
TTCACTGTAAACCAATGTCTAC,sensor-assay potency score (higher = more potent),ASCL1,-1.2
TTTGCAGCGCATCAGTTCGGGC,sensor-assay potency score (higher = more potent),ASCL1,-1.5
TAACTCTGTCATCACGACCAAG,sensor-assay potency score (higher = more potent),ASNSD1,-0.98
ATGGAGTTCAAGTCGTTGGAGT,sensor-assay potency score (higher = more potent),ASCL1,-1.08
TAACATGACATTTAGTGAGTTT,sensor-assay potency score (higher = more potent),ASF1A,-0.448
ATGCTCGTCCAGCAGCTGCTGC,sensor-assay potency score (higher = more potent),ASCL1,-1.67
TCCACCTTACTCATCTTCTTGT,sensor-assay potency score (higher = more potent),ASCL1,-0.496
TTGCGCTCGCGCTCGTTGCGGC,sensor-assay potency score (higher = more potent),ASCL1,-0.896
TCATTGATGACTTCAAAGCTGT,sensor-assay potency score (higher = more potent),ASPRV1,-0.318
TTCCATAGAAACACATTGCCTC,sensor-assay potency score (higher = more potent),ASNSD1,0.13
TTTGAAGCTTAGAAAAGTCTGG,sensor-assay potency score (higher = more potent),ASF1A,0.13
ATTCTCTTCAGCTTCAACCTTT,sensor-assay potency score (higher = more potent),ASNSD1,0.221
TCTAACATGACATTTAGTGAGT,sensor-assay potency score (higher = more potent),ASF1A,0.228
TAACATGGTGATTTCTCTGTGG,sensor-assay potency score (higher = more potent),ATP10B,0.162
TTGTGACAAACACATCTCCTCG,sensor-assay potency score (higher = more potent),ATP6V0A4,-1.11
TTGGTGACTCTTCAGGCCTGGG,sensor-assay potency score (higher = more potent),AVPR1B,-0.954
TTCTCTGACAGCAGCTCGCAGG,sensor-assay potency score (higher = more potent),ATP8B3,-0.893
TTGACTGAGAAACCGAAGCCGA,sensor-assay potency score (higher = more potent),ATP8B3,-0.857
TTCAACATAACACATTGCCTGA,sensor-assay potency score (higher = more potent),ATP8A2,-0.505
TGGTGGAATCTTCATCAGGGGC,sensor-assay potency score (higher = more potent),AVPR1B,-1.82
TTGATCTCTTGAGAGGCGCTTT,sensor-assay potency score (higher = more potent),ATP8A2,-0.359
TAAATGACCAGTCCATAGCAGG,sensor-assay potency score (higher = more potent),ATP8B3,-1.07
TAGGTGGAGGCAAACATGCTGA,sensor-assay potency score (higher = more potent),AVPR1B,-0.677
TTGAAGCCCATGTAGATCCAGG,sensor-assay potency score (higher = more potent),AVPR1B,-0.752
TTTTAGGTTTTTACAGATCTCA,sensor-assay potency score (higher = more potent),AVPR1B,-0.253
TGTGTCTTGACTTTTAGGTTTT,sensor-assay potency score (higher = more potent),AVPR1B,-1.08
TTGGTCAACAGCAACTTCTCAG,sensor-assay potency score (higher = more potent),ATP8B3,-0.358
TCTGCCAGCTCCAAGTCCCTTG,sensor-assay potency score (higher = more potent),AVPR1B,-1.14
TTTACAGATCTCATGGCAGATG,sensor-assay potency score (higher = more potent),AVPR1B,-1.02
TTGGTCTTGTATTTCTTCCTTT,sensor-assay potency score (higher = more potent),ATP8B3,-0.502
TTCTTTGACTGAGAAACCGAAG,sensor-assay potency score (higher = more potent),ATP8B3,-1.15
TTGGCCAGCTCCTCATCCCGGC,sensor-assay potency score (higher = more potent),AVPR1B,-0.765
ATCTTCACTGTTCGGATCTTGG,sensor-assay potency score (higher = more potent),AVPR1B,-1.06
TAGGTTTTTACAGATCTCATGG,sensor-assay potency score (higher = more potent),AVPR1B,0.26
TTCTTGTCCCACACGGACCACA,sensor-assay potency score (higher = more potent),AVPR1B,-1.03
TAGAAGTTGTACTTGGCCGTGC,sensor-assay potency score (higher = more potent),ATP8B3,1.18
TTGGTGGAATCTTCATCAGGGG,sensor-assay potency score (higher = more potent),AVPR1B,-0.225
ATCAGGGGCATTCTTGTCCCAC,sensor-assay potency score (higher = more potent),AVPR1B,-1.06
AAACATGCTGAGCACCTGCAGG,sensor-assay potency score (higher = more potent),AVPR1B,-1.16
ATCTGGACACTGAAGAAGGGAG,sensor-assay potency score (higher = more potent),AVPR1B,-1.3
TTTTTACAGATCTCATGGCAGA,sensor-assay potency score (higher = more potent),AVPR1B,-0.895
TTTTTGTGTCAAAACCAGCATA,sensor-assay potency score (higher = more potent),ATP8B3,-0.74
TAGTACATCTGCACGTCCCAGT,sensor-assay potency score (higher = more potent),ATP8B3,0.127
TAAGTGCAGCACGAACAGGTGC,sensor-assay potency score (higher = more potent),AVPR1B,-0.436
TGACAGACAGCCAGGTAGCGGT,sensor-assay potency score (higher = more potent),AVPR1B,-1.51
TTTAGGTTTTTACAGATCTCAT,sensor-assay potency score (higher = more potent),AVPR1B,-1.13
TAATTTTTGTGTCAAAACCAGC,sensor-assay potency score (higher = more potent),ATP8B3,-1.1
TCAATGTTCTTCAACAGCCTGG,sensor-assay potency score (higher = more potent),ATP8A2,-0.00859
TTGACTTTTAGGTTTTTACAGA,sensor-assay potency score (higher = more potent),AVPR1B,-0.906
TTTGATGTTGCTCTTCTTGAGA,sensor-assay potency score (higher = more potent),ATP8B3,-0.55
TTAGGTTTTTACAGATCTCATG,sensor-assay potency score (higher = more potent),AVPR1B,-1.16
TTCCTGACTAACAGCTCCGTGT,sensor-assay potency score (higher = more potent),ATP8A2,-0.616
AAGATAGCCAGGGTGGTCCAGG,sensor-assay potency score (higher = more potent),AVPR1B,-1.04
TTTCTTGTCATTCCATTCCAGG,sensor-assay potency score (higher = more potent),ATP8B3,-1.26
TTTGTCTCCTGTCAACACCCAT,sensor-assay potency score (higher = more potent),ATP8A2,-1.17
TTCACTGTTCGGATCTTGGCCC,sensor-assay potency score (higher = more potent),AVPR1B,0.0628
TTCGACTGTCAGAGCTTCGAGC,sensor-assay potency score (higher = more potent),BBS5,-0.723
TGAATTTCTCATATCTCTCTGT,sensor-assay potency score (higher = more potent),BCAR3,0.413
TATCATATACATGTTCTTGTGG,sensor-assay potency score (higher = more potent),BBS5,-0.0827
TTGCACGTTTCAACATTGCTGT,sensor-assay potency score (higher = more potent),BCAR3,-0.296
TTGACAACCAAGTAGATCTGGA,sensor-assay potency score (higher = more potent),BCL11A,0.0039
TTTCCTTAACTGATTCTTGTAG,sensor-assay potency score (higher = more potent),BBS5,-0.239
TAAATATAAATTCAAAACGAGT,sensor-assay potency score (higher = more potent),BBS5,-1.56
AACATTTTGATTCTTCTCGAAG,sensor-assay potency score (higher = more potent),BCL7A,-1.09
TTATTTTATACTCAACCTCTGT,sensor-assay potency score (higher = more potent),BCL11A,-0.873
TTTATCATATACATGTTCTTGT,sensor-assay potency score (higher = more potent),BBS5,0.705
TAGCATAGGAATCAACATGAGT,sensor-assay potency score (higher = more potent),BCL11A,-0.704
TTGAATTTCTCATATCTCTCTG,sensor-assay potency score (higher = more potent),BCAR3,0.778
ATAACAAGTAGAAAGAACCATC,sensor-assay potency score (higher = more potent),BCL11A,-0.773
TAAAAGACAACATAGAATGTAT,sensor-assay potency score (higher = more potent),BCL11A,0.0879
TTAGTATATAGAGAGCTTCAGT,sensor-assay potency score (higher = more potent),BBS5,-0.624
TCTGATTGACTTGTGCACCTTT,sensor-assay potency score (higher = more potent),BCAR3,0.95
TCCGCCGCTCGTACTGTGCGTT,sensor-assay potency score (higher = more potent),BBC3,-1.32
TCGCATTTGAAATTCAGTCTTG,sensor-assay potency score (higher = more potent),BCAR3,-0.471
TTGAATTTGTTCGACTGTCAGA,sensor-assay potency score (higher = more potent),BBS5,-0.412
AAATTTTGAATCTCTAATCTTT,sensor-assay potency score (higher = more potent),BBS5,-0.135
TAACCTTGTGATCTGTGGCATT,sensor-assay potency score (higher = more potent),BCAR3,-0.946
TTCTACATCATCTTGAATTTGT,sensor-assay potency score (higher = more potent),BBS5,-0.245
TAAACAATCGTCATCCTCTGGC,sensor-assay potency score (higher = more potent),BCL11A,-0.0288
TTAGAGTTAGCAGTCCTTGTTG,sensor-assay potency score (higher = more potent),BBS5,-0.252
TTAATTGTCCTATCTGAGCAGG,sensor-assay potency score (higher = more potent),BCL11A,-0.599
TTGTACAAACCATATCTACTGA,sensor-assay potency score (higher = more potent),BCL7A,-0.0617
TGAAATTTGAACGTCTTGCCGC,sensor-assay potency score (higher = more potent),BCL11A,0.0443
TTGCACTATATTATCCTGCCAA,sensor-assay potency score (higher = more potent),BCL11A,-0.344
TAGGAAGTCACCATCTCGCTGC,sensor-assay potency score (higher = more potent),BCAR3,0.641
TTCACATTTGTAAACGTCCTTC,sensor-assay potency score (higher = more potent),BCL11A,-0.693
TACTATATAATCTTAAACCTTT,sensor-assay potency score (higher = more potent),BCL11A,-0.147
TATCATTTGATTGTCCACTTGA,sensor-assay potency score (higher = more potent),BCL11A,0.591
TACAGTATCTTACAGGCTGGGC,sensor-assay potency score (higher = more potent),BBC3,-0.231
TTGAGGAACGGCACCTTGCAGG,sensor-assay potency score (higher = more potent),BCAR3,-0.594
TTTTCTAACCTTGTGATCTGTG,sensor-assay potency score (higher = more potent),BCAR3,-0.0388
TTGAGGGACAAGGCTCTTCTGT,sensor-assay potency score (higher = more potent),BCAR3,-0.76
TTTTATCATATACATGTTCTTG,sensor-assay potency score (higher = more potent),BBS5,-0.69
TTGACTTGTGCACCTTTGCTGC,sensor-assay potency score (higher = more potent),BCAR3,-0.561
AACATATCCACCACTCTGCTGA,sensor-assay potency score (higher = more potent),BBS5,-0.129
TTGGTGAACAGTTCTTTTGCAC,sensor-assay potency score (higher = more potent),BCAR3,0.174
TTTCTCATTCGCTTTCTTGGGG,sensor-assay potency score (higher = more potent),BRD2,0.425
TAGGACAATATCATCAGTGGGC,sensor-assay potency score (higher = more potent),BRD2,0.486
TTTCTTTCCACAGACTGCTTTT,sensor-assay potency score (higher = more potent),BRAP,-0.773
TGATTCTTCTCTTTTCTCGGGT,sensor-assay potency score (higher = more potent),BOLA1,0.0423
TTGGGCATCAGCTTCTTGGTGA,sensor-assay potency score (higher = more potent),BOP1,0.503
TTAGTAAATATGAATACTCTAA,sensor-assay potency score (higher = more potent),BRAP,-0.689
TTGGATTATATGCACAACTCGG,sensor-assay potency score (higher = more potent),BRD2,-1.15
TAAATATGAATACTCTAACTGT,sensor-assay potency score (higher = more potent),BRAP,-0.208
AAAACTATCCGCATCAGCCTGT,sensor-assay potency score (higher = more potent),BRAP,0.418
TGGGGGGCTAGTGTCCAGCTGA,sensor-assay potency score (higher = more potent),BOLA1,-1.56
ATCCAGGTCAAACCACACCAGC,sensor-assay potency score (higher = more potent),BOP1,-1.99
TTCTCTATCCGAACTATCTTGT,sensor-assay potency score (higher = more potent),BRAP,-0.12
TAATCGCTACTTTCTCTCCTGG,sensor-assay potency score (higher = more potent),BRAP,-0.199
TTCGTCATCATCCTCACTGCTG,sensor-assay potency score (higher = more potent),BOP1,0.313
TTGCTATCGTAGCTCCCACAGA,sensor-assay potency score (higher = more potent),BOP1,-1.14
TTTAGCTGAGTGCACTTTCTTT,sensor-assay potency score (higher = more potent),BRAP,-0.371
TGCAGTAACAGCAAGGAGCGGG,sensor-assay potency score (higher = more potent),BRD2,-0.301
TTGTTTTCAAGTCTCCTCTTAA,sensor-assay potency score (higher = more potent),BRD2,-0.54
TCTTCTATTGAGTTGAACTGGC,sensor-assay potency score (higher = more potent),BRAP,-0.232
TAGTGAGTGATTCTTCTCTTTT,sensor-assay potency score (higher = more potent),BOLA1,-0.956
TGACATACCGTCCACATCCTAT,sensor-assay potency score (higher = more potent),BRAP,-1.06
TAGTCAGGATCGTCCATCTTGT,sensor-assay potency score (higher = more potent),BOP1,-0.541
TAACATGGAACATCCGGGCTGC,sensor-assay potency score (higher = more potent),BOLA1,0.946
TTTCCTGAACACCACACTCAAA,sensor-assay potency score (higher = more potent),BRAP,-1.71
